# Measured values published in the supplement of paper PMC8728848.
# This is one part of a sample in which the strongest signals are shown more often than they occur.
# Key:
# Experiment in all cases: glycan array binding signal (z-score within array); higher = stronger binding
# Conditions in all cases: glycan notation: IUPAC condensed, linker removed
# [1] = molecular target: Fuc(a1-2)Gal(b1-3)GalNAc(b1-3)Gal(a1-4)Gal(b1-4)Glc
# Summary of the method: (§1)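 Glycan array data came from 3228 arrays in the Consortium for Functional Glycomics database, and only arrays with an available protein sequence were kept. Glycan names were put into IUPAC-condensed notation, and columns mapping to the same glycan were averaged. The binding signal is a within-array Z-score, averaged across arrays of one protein sequence run at different concentrations or buffers and across linkers. A negative Z-score can be read as non-binding.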
# [2] = molecular target: Fuc(a1-2)Gal(b1-3)[Fuc(a1-4)]GlcNAc(b1-2)Man(a1-3)[Fuc(a1-2)Gal(b1-3)[Fuc(a1-4)]GlcNAc(b1-2)Man(a1-6)]Man(b1-4)GlcNAc(b1-4)[Fuc(a1-6)]GlcNAc(b1-4)[Fuc(a1-6)]GlcNAc
# Summary of the method: as §1
# [3] = molecular target: Fuc(a1-2)[Gal(a1-3)]Gal(b1-3)GlcNAc(b1-3)GalNAc
# Summary of the method: as §1
# [4] = molecular target: Fuc(a1-2)[Gal(a1-3)]Gal(b1-4)GlcNAc(b1-6)GalNAc
# Summary of the method: as §1
# [5] = molecular target: Fuc(a1-2)[GalNAc(a1-3)]Gal(b1-3)GlcNAc
# Summary of the method: as §1
# [6] = molecular target: Fuc(a1-2)[GalNAc(a1-3)]Gal(b1-3)GlcNAc(b1-2)Man(a1-3)[Fuc(a1-2)[GalNAc(a1-3)]Gal(b1-3)GlcNAc(b1-2)Man(a1-6)]Man(b1-4)GlcNAc(b1-4)[Fuc(a1-6)]GlcNAc
# Summary of the method: as §1
# [7] = molecular target: Fuc(a1-3)[Gal(b1-4)]Glc6S
# Summary of the method: as §1
# [8] = molecular target: Fuc(a1-3)[Gal(b1-4)]GlcNAc(b1-2)Man(a1-3)[Fuc(a1-3)[Gal(b1-4)]GlcNAc(b1-2)Man(a1-6)]Man(b1-4)GlcNAc(b1-4)[Fuc(a1-6)]GlcNAc
# Summary of the method: as §1
# [9] = molecular target: Fuc(a1-3)[GalNAc(b1-4)]GlcNAc6S
# Summary of the method: as §1
# [10] = molecular target: Gal(a1-3)Gal(b1-3)GlcNAc(b1-2)Man(a1-3)[Gal(a1-3)Gal(b1-3)GlcNAc(b1-2)Man(a1-6)]Man(b1-4)GlcNAc(b1-4)GlcNAc
# Summary of the method: as §1
# [11] = molecular target: Gal(a1-3)Gal(b1-3)GlcNAc(b1-3)GalNAc
# Summary of the method: as §1
# [12] = molecular target: Gal(a1-3)Gal(b1-4)GlcNAc(b1-6)GalNAc
# Summary of the method: as §1
# [13] = molecular target: Gal(a1-3)Gal(b1-4)[Fuc(a1-3)]GlcNAc(b1-2)Man(a1-3)[Gal(a1-3)Gal(b1-4)[Fuc(a1-3)]GlcNAc(b1-2)Man(a1-6)]Man(b1-4)GlcNAc(b1-4)GlcNAc
# Summary of the method: as §1
# Gal(a1-4)GlcNAc = molecular target: Gal(a1-4)GlcNAc
# Summary of the method: as §1
# Gal(a1-6)Glc = molecular target: Gal(a1-6)Glc
# Summary of the method: as §1
# [14] = molecular target: Gal(b1-3)GalNAc(b1-4)Gal(b1-4)Glc
# Summary of the method: as §1
# [15] = molecular target: Gal(b1-3)GlcNAc(a1-6)Gal(b1-4)GlcNAc
# Summary of the method: as §1
# [16] = molecular target: Gal(b1-3)GlcNAc(b1-3)Gal(b1-3)GlcNAc
# Summary of the method: as §1
# [17] = molecular target: Gal(b1-3)GlcNAc(b1-3)Gal(b1-4)GlcNAc
# Summary of the method: as §1
# [18] = molecular target: Gal(b1-3)GlcNAc(b1-3)Gal(b1-4)[Fuc(a1-3)]GlcNAc(b1-6)[Gal(b1-3)GlcNAc(b1-3)]Gal(b1-4)Glc
# Summary of the method: as §1
# [19] = molecular target: Gal(b1-3)[Fuc(a1-4)]GlcNAc(b1-2)Man
# Summary of the method: as §1
# [20] = molecular target: Gal(b1-3)[Fuc(a1-4)]GlcNAc(b1-3)Gal(b1-4)[Fuc(a1-3)]GlcNAc
# Summary of the method: as §1
# [21] = molecular target: Gal(b1-3)[Neu5Ac(a2-6)]GalNAc
# Summary of the method: as §1
# [22] = molecular target: Gal(b1-4)GlcNAc(b1-2)Man(a1-3)[Gal(b1-4)GlcNAc(b1-2)Man(a1-6)][GlcNAc(b1-4)]Man(b1-4)GlcNAc(b1-4)[Fuc(a1-6)]GlcNAc
# Summary of the method: as §1
# [23] = molecular target: Gal(b1-4)GlcNAc(b1-2)Man(a1-3)[GlcNAc(b1-4)][Gal(b1-4)GlcNAc(b1-2)Man(a1-6)]Man(b1-4)GlcNAc(b1-4)GlcNAc
# Summary of the method: as §1
# [24] = molecular target: Gal(b1-4)GlcNAc(b1-2)Man(a1-3)[Man(a1-6)]Man(b1-4)GlcNAc(b1-4)GlcNAc
# Summary of the method: as §1
# [25] = molecular target: Gal(b1-4)GlcNAc(b1-2)[Gal(b1-4)GlcNAc(b1-4)]Man(a1-3)[GlcNAc(b1-4)][Gal(b1-4)GlcNAc(b1-2)Man(a1-6)]Man(b1-4)GlcNAc(b1-4)GlcNAc
# Summary of the method: as §1
# [26] = molecular target: Gal(b1-4)GlcNAc(b1-2)[Gal(b1-4)GlcNAc(b1-6)]Man(a1-6)[Gal(b1-4)GlcNAc(b1-2)Man(a1-3)]Man(b1-4)GlcNAc(b1-4)[Fuc(a1-6)]GlcNAc
# Summary of the method: as §1
# [27] = molecular target: Gal(b1-4)GlcNAc(b1-3)Gal(b1-4)GlcNAc(b1-2)[Gal(b1-4)GlcNAc(b1-3)Gal(b1-4)GlcNAc(b1-6)]Man(a1-6)[Gal(b1-4)GlcNAc(b1-3)Gal(b1-4)GlcNAc(b1-2)Man(a1-3)]Man(b1-4)GlcNAc(b1-4)GlcNAc
# Summary of the method: as §1
# [28] = molecular target: Gal(b1-4)GlcNAc(b1-3)Gal(b1-4)GlcNAc(b1-3)Gal(b1-4)GlcNAc(b1-3)Gal(b1-4)GlcNAc(b1-2)Man(a1-3)[Gal(b1-4)GlcNAc(b1-3)Gal(b1-4)GlcNAc(b1-3)Gal(b1-4)GlcNAc(b1-3)Gal(b1-4)GlcNAc(b1-2)Man(a1-6)]Man(b1-4)GlcNAc(b1-4)GlcNAc
# Summary of the method: as §1
binder,measurement,setting,value
Epa3to1 (Candida glabrata) (protein) MGSSHHHHHHSSGLVPRGSHMKRELSSQNPFGYPIGCSPQDVAIIPGLTMELYSYPIVSGTPPNCYDASYVDPEYPRTGYLKRKMVGKSTGVTGNLNYKYSVEKACMVKYGNLPAGYNYNEPLTVSNFTMILYGYFKAQTTGLHTFFVNADDLLYINFGAGNAFDCCKREDSKTKLGEYVAYDIWHVDSSKNKVSLFLEKDLYYPIRMFFNNREYDSSLDLSFSVNGATDQISDFSGYLYSVPDQPDTCPAHIGYDTTCR,glycan array binding signal (z-score),[1],-0.161
same,glycan array binding signal (z-score),[2],-0.07
same,glycan array binding signal (z-score),[3],-0.274
same,glycan array binding signal (z-score),[4],-0.462
same,glycan array binding signal (z-score),[5],0.225
same,glycan array binding signal (z-score),[6],-0.204
same,glycan array binding signal (z-score),[7],0.568
same,glycan array binding signal (z-score),[8],0.093
same,glycan array binding signal (z-score),[9],-0.498
same,glycan array binding signal (z-score),[10],0.169
same,glycan array binding signal (z-score),[11],-0.594
same,glycan array binding signal (z-score),[12],0.248
same,glycan array binding signal (z-score),[13],-0.206
same,glycan array binding signal (z-score),Gal(a1-4)GlcNAc,3.41
same,glycan array binding signal (z-score),Gal(a1-6)Glc,1.7
same,glycan array binding signal (z-score),[14],5.3
same,glycan array binding signal (z-score),[15],0.409
same,glycan array binding signal (z-score),[16],-0.713
same,glycan array binding signal (z-score),[17],-0.502
same,glycan array binding signal (z-score),[18],-0.061
same,glycan array binding signal (z-score),[19],-0.37
same,glycan array binding signal (z-score),[20],-0.87
same,glycan array binding signal (z-score),[21],5.48
same,glycan array binding signal (z-score),[22],-0.745
same,glycan array binding signal (z-score),[23],-0.291
same,glycan array binding signal (z-score),[24],3.23
same,glycan array binding signal (z-score),[25],0.229
same,glycan array binding signal (z-score),[26],0.071
same,glycan array binding signal (z-score),[27],7.55
same,glycan array binding signal (z-score),[28],-0.05
